Many of the other results were omitted from the sample, so hits are more common in it than they were.
ST2 inh – inhibitors of human ST2 (IL1RL1) binding to IL-33, primary screen, biochemical, AlphaLISA. Interleukin-1 receptor-like 1 (Homo sapiens), Q01638. AlphaLISA ST2-Fc/biotin-IL-33 interaction, 1 h. inhibition, % for hits at 17 µM. 78,000 compounds, 2.3% hits; in the data active = inhibition above about 30%
Target sequence (Q01638 whole entry, looked up): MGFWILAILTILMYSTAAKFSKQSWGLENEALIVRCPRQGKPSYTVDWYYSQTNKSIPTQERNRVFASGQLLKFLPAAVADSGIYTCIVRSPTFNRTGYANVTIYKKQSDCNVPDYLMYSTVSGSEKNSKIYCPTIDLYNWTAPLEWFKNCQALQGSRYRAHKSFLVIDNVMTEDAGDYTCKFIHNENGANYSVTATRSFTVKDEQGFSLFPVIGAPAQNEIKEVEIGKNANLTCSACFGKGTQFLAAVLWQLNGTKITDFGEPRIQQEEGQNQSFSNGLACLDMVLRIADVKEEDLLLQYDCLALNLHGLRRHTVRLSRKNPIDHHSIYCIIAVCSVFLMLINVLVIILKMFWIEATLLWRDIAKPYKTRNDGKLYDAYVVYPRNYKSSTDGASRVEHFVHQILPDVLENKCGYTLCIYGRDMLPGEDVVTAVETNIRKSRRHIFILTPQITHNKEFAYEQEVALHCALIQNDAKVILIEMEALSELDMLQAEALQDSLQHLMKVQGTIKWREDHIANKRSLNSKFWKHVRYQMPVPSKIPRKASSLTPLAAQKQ
Numbers without * were called inactive; i = inactive.

SMILES	ST2 inh
CC1(C)CC(=O)C2=C(C1)C(c1ccc(Br)c([N+](=O)[O-])c1)C1=C(O2)C(=O)CC(C)(C)C1	i
COc1cc(-c2ncnn2-c2cccc(Cl)c2C)cc(OC)c1OC	33.0%*
COCc1[nH]nc2c1C(c1ccc(F)cc1)C(C#N)=C(N)O2 (stereo not drawn)	i
Cc1ccc(-c2noc([C@@H]3C[C@@H](O)CN3C(C)C)n2)cc1F	i
CCOc1cc(-c2ccc(O)cc2)cc(=O)c2c(C)oc(C)c12	i
CCOC(=O)c1cccc(NS(=O)(=O)c2cccc3nsnc23)c1	i
CCn1cnc2cc(NCc3cccs3)ccc21	i
CC(C)C(=O)Nc1cccnc1-c1ccc(C(=O)O)s1	i
CCc1cccc(OCCOCCN2CCCC2)c1	i
O=C(Nc1ccccc1O)c1cc2ccccc2oc1=O	34.0%*
Cc1ccc(N=Cc2cccc(C(=O)O)c2O)cc1	i
COc1cc(/C=C2/C(=O)N(c3ccc(Cl)c(Cl)c3)N=C2C)cc(OC)c1OC	55.0%*
O=C(Cc1cccs1)N1CCC(Cc2ccccc2)CC1	i
O=C(c1ccc(F)cc1)c1c[nH]c2c(Cl)cccc2c1=O	i
COc1ccc(-c2noc([C@@H]3C[C@H](NC(=O)NC(C)C)CN3C)n2)cc1	42.0%*
Cc1cc(C)n(Cc2nc(-c3sccc3C)oc2C)n1	i
O=C1CCC(C(=O)N2CCC(C(=O)N3CCCC3)CC2)CN1CC1CCCCC1 (stereo not drawn)	i
O=[N+]([O-])c1cc([N+](=O)[O-])c2c(OCc3ccccc3)nsc2c1	43.0%*
Cc1ccc(-n2c(SCC(=O)N3CCCCCC3)nc3c(c2=O)SCC3)cc1	i
O=C1C(Nc2ccccc2)=CC(c2ccccc2[N+](=O)[O-])N1c1ccccc1 (stereo not drawn)	30.0%*
Cc1cccc(C)c1NC(=O)C1(N(Cc2ccccc2)C(=O)Cn2nnnc2N)CCCCC1	i
COc1ccc(/C=C/C#N)cc1	i
O=C1N=c2ccc(Br)cc2=C1c1sc(Nc2cccc(C(F)(F)F)c2)nc1O	i
CC(C)c1[nH]nc2c1C(c1cccc(Cl)c1Cl)C(C#N)=C(N)O2 (stereo not drawn)	i
O=C(C(Cl)Cl)N1CCN(c2ccc([N+](=O)[O-])cc2)CC1	i
SMILES	ST2 inh
COc1cc(/C=C2/C(=O)N(c3ccc(Cl)c(Cl)c3)N=C2C)ccc1OCC#N	i
COc1ccccc1CN(Cc1cc(C(C)(C)C)n[nH]1)C1CC1	i
CN1CC2(CCCN(Cc3ccc(-c4ccc(Cl)cc4)o3)CC2)OC1=O (stereo not drawn)	i
O=C(CN1C(=O)/C(=C/c2ccccc2F)Sc2ccccc21)NC1CCCC1	i
CCOc1ccc(-n2c(=O)[nH]c3sc(C)c(C)c3c2=O)cc1	i
Oc1oc(-c2ccccc2F)nc1C=Nc1ccc(Cl)cn1	32.0%*
COCCNC(=O)CN1C(=O)/C(=C\c2ccc(Cl)cc2)Sc2ccccc21	i
O=C(O)c1ccc2c(c1)C(=O)/C(=C\c1ccco1)C2=O	71.0%*
NC(=O)c1ccnc(-c2ccc(Cl)c(Cl)c2)c1	i
CCCOc1ccc(/C=C2\N=C(c3cccc([N+](=O)[O-])c3)OC2=O)cc1OC	i
CCCCNC(=O)c1cc(=O)[nH]c2ccc(S(=O)(=O)N3CCCCC3CC)cc12 (stereo not drawn)	i
O=C(Nc1nnc(CCS(=O)(=O)c2ccc(Cl)cc2)s1)c1ccc([N+](=O)[O-])cc1	i
CCN1CCN(Cc2ccc(-c3ccccc3)cc2)CC1	i
COc1cc(NC(=S)N[C@H]2CO[C@H]3[C@@H]2OC[C@H]3OC(=O)Nc2ccc(C(C)=O)cc2)cc(OC)c1	i
O=C1NCCc2c1sc1ccc(C(=O)N3CC[C@H](CO)[C@H](O)C3)cc21	i
COc1cc(-c2nc3cnccn3c2NC2CCCC2)ccc1O	i
O=C1C2C3c4ccccc4C([N+](=O)[O-])(c4ccccc43)C2C(=O)N1CCCCO (stereo not drawn)	i
Cc1cc(C(=O)NC(CCn2cncn2)c2ccccc2)nc(C)n1 (stereo not drawn)	i
CCOC(=O)c1c(NC(=O)COc2cccc(Cl)c2)sc2c1CCC(C)C2 (stereo not drawn)	i
CCC(C)NC(=O)c1cc(-c2ccc(Cl)c(Cl)c2)on1 (stereo not drawn)	i
Cc1cnccc1N1CCCN(Cc2cc(C(C)C)no2)CC1	i
COc1cccc(OCCOc2ccc(/C=C3/C(=O)N(c4ccccc4)N=C3C)cc2OC)c1	43.0%*
COc1ccc(-c2ccc[nH]2)cc1	42.0%*
Cc1nc2ccc(N(C)C)cc2s1	33.0%*
O=C(C1CC1)N(c1ccc(Br)cc1)C1C=CS(=O)(=O)C1 (stereo not drawn)	i
SMILES	ST2 inh
CCSc1nc2c(sc3ccccc32)c(=O)n1CC1CCCO1 (stereo not drawn)	i
CCOc1ccc(C(=O)N(c2ccc(C(C)C)cc2)C2C=CS(=O)(=O)C2)cc1 (stereo not drawn)	i
COc1ccc(NC(=O)c2cc3cc(Br)cc(Br)c3oc2=O)cc1	i
Cc1cc2nc(COc3ccc(Cl)cc3NC(=O)CC(C)C)cc(=O)n2o1	i
COc1cccc(/C=C2\C(=O)N(c3cccc(Cl)c3)N=C2C)c1	i
O=C1NC(=Nc2ccccc2)S/C1=C/c1cc2c(cc1Br)OCO2	i
O=C(Nc1cc2cc(Br)ccc2oc1=O)C1CCCCC1	i
CCCCCNC(=O)C1CCC(Cn2c(=O)c3sccc3n(CC(=O)NC(C)C)c2=O)CC1 (stereo not drawn)	i
CCOc1ccc(C2=C(CN3CCOCC3)C(c3ccccc3)c3ccccc3O2)cc1 (stereo not drawn)	31.0%*
COc1ccc(NC(=O)c2ccc(-c3ccccc3)cc2)c([N+](=O)[O-])c1	i
CCOc1ccc(-c2cc3cc(OC)c(OC)cc3c(CC)n2)cc1	i
Cc1ncc2c(c1CNC(=O)/C=C/c1cccs1)CCN(C(=O)COc1ccccc1)C2	i
COc1cc([N+](=O)[O-])ccc1NC(=O)C(C)(C)Oc1ccc(Cl)cc1	30.0%*
C[C@H]1[C@@H]2[C@@H](O)C([C@H](C)C(=O)N3CCCCC3)CC[C@@]2(C)CC[C@@H]1NC(=O)Cc1ccccc1 (stereo partly drawn)	i
COc1cc(/C=C(\C#N)c2nc(-c3ccc(Br)cc3)cs2)ccc1O	33.0%*
N#Cc1cc(C#N)c(SCc2ccc([N+](=O)[O-])cc2)nc1N	i
COc1ccc(NC2CCCN(C(=O)/C=C/c3cccc(Cl)c3)C2)cc1OC (stereo not drawn)	i
COc1cc(C)c(/C=C2/N=C(c3ccccc3)OC2=O)cc1C(C)C	i
CCc1ccc(C2CC(c3cccc(OC)c3)n3ncnc3N2)cc1 (stereo not drawn)	i
O=C(Nc1nnc(N=Cc2cccs2)s1)c1cccc([N+](=O)[O-])c1	i
COc1ccc(S(=O)(=O)Nc2ccc(OC)cc2[N+](=O)[O-])cc1	i
C=CCNC(=O)c1cc2c(=O)n3cccc(C)c3nc2n(CCCn2ccnc2)c1=N	31.0%*
O=S(=O)(NCCC1=CCCCC1)c1cccc2cccnc12	i
CC12CCC(C/C1=N/OC(=O)c1ccc(F)cc1)C2(C)C (stereo not drawn)	i

Assay outcomes deposited in PubChem BioAssay by Paczesny and Yang Labs, IUPUI and University of Michigan.
